Bioassay records as filed in PubChem.
Only some compounds are listed: those with a hit (about 4.7% of all), similar ones and a draw of the others.
MLLE-PAM2 inh: blocks PAM2 peptide binding to the PABP1 MLLE domain. inhibition, % at 20 µM. P11940. hit rate 0.36% among 360,000. GST-MLLE / FITC-PAM2 fluorescence polarization. AID 588489; in the data active means inhibition above about 35%, passing the limit was not always enough;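 further: plate controls were DMSO wells with GST-MLLE for no effect and wells lacking GST-MLLE protein for full effect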
Efflux pump inh: blocks antifungal efflux pumps in multiplex yeast assay | hit rate 0.44% among 330,000 | inhibition, % at 10 µM | S. cerevisiae Candida pump triplex, Nile Red efflux | AID 485275;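 active means plate passing quality check with inhibition over a set limit, or well fluorescence over plate mean plus 4 SD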;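 further: Nile Red retained in pooled yeast measured as flow cytometry median fluorescence; 0% = buffer negative control and 100% = Enniatin B positive control; higher means more Nile Red kept so more efflux inhibition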
UBC9 SUMO inh: SUMOylation inhibition | P63279 | HTRF SUMOylation assay, SAE1/SAE2 + UBC9, in vitro | inhibition, % at 35 µM | hit rate 0.36% among 290,000 | AID 2006; in the data active means inhibition above about 50%, passing the limit was not always enough
Target sequence (P63279 whole entry, looked up): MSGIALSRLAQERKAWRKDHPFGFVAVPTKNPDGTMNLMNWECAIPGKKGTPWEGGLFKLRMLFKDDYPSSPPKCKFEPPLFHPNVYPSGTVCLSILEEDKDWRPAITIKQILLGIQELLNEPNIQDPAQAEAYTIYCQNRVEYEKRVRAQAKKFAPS
PABP FP inh: PABP-poly(A) binding inhibition | P11940 | PABP-poly(A) RNA binding, fluorescence polarization | inhibition, % at 35 µM | hit rate 1% among 290,000;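 further: calls also rest on retests at 20 µM and on dose response follow-up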
eIF4H FP inh: inhibitors of RNA binding by human eIF4H; Q15056; hit rate 0.94% among 290,000; eIF4H fluorescence polarization binding assay; inhibition, % at 35 µM;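 further: calls also rest on retests at 20 µM and on dose response follow-up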
ALR H2O2 inh: inhibitors of human sulfhydryl oxidase ALR; P55789; purified ALR, DTT oxidation, H2O2 HRP-luminol luminescence; hit rate 3.8% among 290,000; inhibition, % (no concentration beside the values); AID 485317;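 active means mean replicate inhibition above about 79%, with every replicate also reaching it, limit read from the data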
Target sequence (P55789 whole entry, looked up): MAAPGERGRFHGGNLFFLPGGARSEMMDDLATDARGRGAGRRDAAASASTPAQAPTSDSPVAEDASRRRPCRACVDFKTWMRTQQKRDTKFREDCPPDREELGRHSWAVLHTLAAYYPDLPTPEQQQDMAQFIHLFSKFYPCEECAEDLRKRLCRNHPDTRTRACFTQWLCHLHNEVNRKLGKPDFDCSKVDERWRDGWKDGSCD
Yeast cmpd fluor: flagged as fluorescent in efflux inhibitor counter-screen; AID 588517; fluorescence ratio to DMSO, % at 10 µM; shares compounds with Efflux pump inh; S. cerevisiae AD/pABC3, compound fluorescence, flow cytometry; hit rate 4% among 1,700;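 active means fluorescence ratio to DMSO above its plate's cutoff, the plate mean ratio plus 5 SD, cut at about 210% in these data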;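 further: unstained yeast with no Nile Red so the signal is compound autofluorescence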
CaMdr1 efflux inh: inhibitors of Candida albicans Mdr1 efflux pump; shares compounds with Efflux pump inh; S. cerevisiae AD/CaMDR1, Nile Red efflux, flow cytometry; hit rate 1% among 1,700; inhibition, % at 10 µM; in the data active means inhibition above about 26%;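 further: 0% = DMSO vehicle and 100% = reference inhibitor; higher means more Nile Red retained so more efflux inhibition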
Cdr2 pump inh: inhibitors of Candida albicans Cdr2 efflux pump. shares compounds with Efflux pump inh. AID 588520. hit rate 4% among 1,700. Nile Red retention ratio vs DMSO, % at 10 µM. S. cerevisiae AD/CaCDR2, Nile Red retention, flow cytometry; in the data active means Nile Red retention ratio vs DMSO above about 190%;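 further: higher ratio means more blocking of Cdr2 efflux of the dye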
CaCdr1 efflux inh: blocks the Candida albicans Cdr1 efflux pump in yeast. AID 588522. inhibition, % at 10 µM. hit rate 1% among 1,700. shares compounds with Efflux pump inh. S. cerevisiae AD/CaCDR1, Nile Red efflux, flow cytometry;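 active means inhibition above the screen-wide mean plus twice its standard deviation, cut at about 32% in these data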
The depositor's hits bear a star. Unless noted, how the calls were made is not given here.

Screening O=C(COC(=O)Cn1cnc2ccccc2c1=O)NNC(=O)c1ccc(Br)cc1 returned MLLE-PAM2 inh -9, Efflux pump inh 0.8*, Yeast cmpd fluor 105, CaMdr1 efflux inh 0, Cdr2 pump inh 97 and CaCdr1 efflux inh 0.
For Cc1cccc(NC(=O)CSCC(=O)Nc2ccc(N3CCOCC3)cc2N2CCOCC2)c1 the results were MLLE-PAM2 inh 19.
For Oc1c(Br)cc(Br)cc1/C=N/c1nc2c(s1)CCCC2 the results were MLLE-PAM2 inh 20, Efflux pump inh 0.4*, ALR H2O2 inh -7, Yeast cmpd fluor 78, CaMdr1 efflux inh 0, Cdr2 pump inh 100 and CaCdr1 efflux inh 0.
O=C(NN1C(=O)/C(=C/c2cccs2)SC1=S)c1cccnc1 was read as MLLE-PAM2 inh 13, Efflux pump inh 0, UBC9 SUMO inh 7, PABP FP inh 7, eIF4H FP inh -4, Yeast cmpd fluor 105, CaMdr1 efflux inh 0, Cdr2 pump inh 93 and CaCdr1 efflux inh 0.
CCOc1ccc(NC(=O)C(CC(=O)O)Cc2ccc(C)cc2)cc1 (stereo not given) was read as MLLE-PAM2 inh -5, Efflux pump inh 0, UBC9 SUMO inh -9, PABP FP inh 6, eIF4H FP inh -9 and ALR H2O2 inh 9.
Screening CCC(NC(=O)c1cc(COc2ccc(OC)cc2Cl)on1)c1ccncc1 (stereo not given) returned MLLE-PAM2 inh 3, Efflux pump inh 0, UBC9 SUMO inh 11, PABP FP inh -9, eIF4H FP inh -2, ALR H2O2 inh -4, Yeast cmpd fluor 82, CaMdr1 efflux inh 0, Cdr2 pump inh 93 and CaCdr1 efflux inh 0.
`CCCc1nn2c(=O)cc(CSCC(=O)Nc3ccc(F)cc3)nc2s1` gave MLLE-PAM2 inh 2, Efflux pump inh 1.9*, UBC9 SUMO inh 25, PABP FP inh -6, eIF4H FP inh -4, ALR H2O2 inh inconclusive, Yeast cmpd fluor 100, CaMdr1 efflux inh 0, Cdr2 pump inh 100 and CaCdr1 efflux inh 0.
CC(=O)Nc1ccc2c(c1)C(=O)c1ccc(Cl)cc1-2 was read as MLLE-PAM2 inh 15.
`COc1ccccc1NC(=O)CCc1nnc2ccc(N3CCN(C)CC3)nn12` gave MLLE-PAM2 inh -2, Efflux pump inh 0 and ALR H2O2 inh -2.
`CCC1CCCCN1C(=O)c1cc2c(=O)n3cccc(C)c3nc2s1` (stereo not given) gave MLLE-PAM2 inh -7, Efflux pump inh 1.7*, UBC9 SUMO inh 7, PABP FP inh 21, eIF4H FP inh 17, ALR H2O2 inh 8, Yeast cmpd fluor 107, CaMdr1 efflux inh 0, Cdr2 pump inh 95 and CaCdr1 efflux inh 0.
Screening COc1cccc(/C=N/Nc2nc3ccccc3[nH]2)c1O returned MLLE-PAM2 inh -75, Efflux pump inh 0, UBC9 SUMO inh -32, PABP FP inh 2 and eIF4H FP inh 18.
`CCOc1ccc(C(=O)CCC(=O)N(CC)CC(=O)NCc2cccs2)cc1` gave MLLE-PAM2 inh -3, Efflux pump inh 0 and ALR H2O2 inh 10.
C=CCN1C(=O)/C(=C2/Sc3ccccc3N2C)SC1=Nc1c(C)n[nH]c1C was read as MLLE-PAM2 inh 20, Efflux pump inh 0, UBC9 SUMO inh -24, PABP FP inh -2, eIF4H FP inh -9 and ALR H2O2 inh 66.
Screening Cn1cc(/C=C/c2cc[n+](C)cc2)c2cc(F)ccc21 returned MLLE-PAM2 inh -43, Efflux pump inh 9.5*, UBC9 SUMO inh 7, PABP FP inh inconclusive, eIF4H FP inh inconclusive, Yeast cmpd fluor 743*, CaMdr1 efflux inh 3, Cdr2 pump inh 93 and CaCdr1 efflux inh 4.
Screening CC1(C)CN(c2ccccc2)C(=O)[C@H]1CC(=O)Nc1ccccc1 returned MLLE-PAM2 inh 18.
Screening CCC(Sc1nc2ccsc2c(=O)n1Cc1ccc(C(=O)O)cc1)C(=O)Nc1ccc(C)c(Cl)c1 (stereo not given) returned MLLE-PAM2 inh 7, Efflux pump inh 0.8*, UBC9 SUMO inh 14, PABP FP inh 5, eIF4H FP inh 14, ALR H2O2 inh 6, Yeast cmpd fluor 124, CaMdr1 efflux inh 0, Cdr2 pump inh 105 and CaCdr1 efflux inh 0.
`O=C(Nc1ccc(C(=O)N2CCCCC2)cc1)c1ccccc1Br` gave MLLE-PAM2 inh -6, Efflux pump inh 0, UBC9 SUMO inh 11, PABP FP inh 13, eIF4H FP inh 0 and ALR H2O2 inh -9.
`O=c1[nH]c(C2CCN(S(=O)(=O)c3ccc4c(c3)OCCO4)CC2)nc2c1nnn2Cc1ccccc1F` gave MLLE-PAM2 inh -3, Efflux pump inh 1.0*, UBC9 SUMO inh -10, PABP FP inh 5, eIF4H FP inh -10, ALR H2O2 inh 4, Yeast cmpd fluor 110, CaMdr1 efflux inh 0, Cdr2 pump inh 121 and CaCdr1 efflux inh 0.
For CC(C)(C)NC(=O)C(=O)NNC(=O)COc1ccccc1 the results were MLLE-PAM2 inh 10, Efflux pump inh 28*, UBC9 SUMO inh -8, PABP FP inh 4, eIF4H FP inh 4, ALR H2O2 inh -8, Yeast cmpd fluor 100, CaMdr1 efflux inh 0, Cdr2 pump inh 106 and CaCdr1 efflux inh 0.
For CS(=O)(=O)Nc1ccc(C(=O)Nc2ccc3c(c2)OCCO3)cc1 the results were Efflux pump inh 9.0*, UBC9 SUMO inh 17, PABP FP inh 14, eIF4H FP inh 8, ALR H2O2 inh -2, Yeast cmpd fluor 106, CaMdr1 efflux inh 0, Cdr2 pump inh 110 and CaCdr1 efflux inh 5.
For CCCn1c(=O)n(C)c(=O)c2c(SCC(=O)Nc3cc(C)on3)nc(C(C)(C)C)nc21 the results were MLLE-PAM2 inh 2, Efflux pump inh 0 and ALR H2O2 inh -7.
O=c1[nH]c2cc(Cl)cc([N+](=O)[O-])c2c2ccc(Cl)cc12 was read as MLLE-PAM2 inh -3.
